# Reference: PMC7862700, “An all-to-all approach to the identification of sequence-specific readers for epigenetic DNA modifications on cytosine”
# What was measured:
# Assay in all cases: DAPPL (digital affinity profiling via proximity ligation, sequencing); 10 mM Tris-HCl pH 7.5, 50 mM NaCl, 1 mM DTT, 4% glycerol, room temperature, 30 min; GST-TFs on glutathione beads, 16-mer random dsDNA library, 0.1% formaldehyde crosslink after washing; high values mean tight binding
# FLI1 = biological target: T1, FLI1 (Homo sapiens, UniProt Q01543 1-452); details: protein: recombinant; tags: N-terminal GST; dsDNA, one strand shown
# T1 sequence: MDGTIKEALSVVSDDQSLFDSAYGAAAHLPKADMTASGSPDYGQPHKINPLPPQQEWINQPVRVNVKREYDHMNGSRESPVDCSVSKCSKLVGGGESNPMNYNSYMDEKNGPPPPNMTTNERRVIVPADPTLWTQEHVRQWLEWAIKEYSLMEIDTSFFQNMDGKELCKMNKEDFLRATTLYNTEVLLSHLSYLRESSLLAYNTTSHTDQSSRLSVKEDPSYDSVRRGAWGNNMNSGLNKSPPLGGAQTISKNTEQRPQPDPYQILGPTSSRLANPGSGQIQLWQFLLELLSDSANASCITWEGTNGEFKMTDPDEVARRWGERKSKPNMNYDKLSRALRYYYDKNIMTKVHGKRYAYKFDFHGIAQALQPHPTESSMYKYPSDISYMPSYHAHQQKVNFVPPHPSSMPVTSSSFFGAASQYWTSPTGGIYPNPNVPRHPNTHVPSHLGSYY
# How it was run: (§1)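 Pools were built from human transcription factors expressed in yeast as GST fusions, captured on glutathione beads and DNA-barcoded, along with a tag-only sample. Incubation with 200 nmole of a 16-mer random double-stranded DNA library lasted 30 min at room temperature in Tris/NaCl/DTT/glycerol buffer, and was followed by washing, 0.1% formaldehyde crosslinking, proximity ligation, PCR amplification and Illumina NextSeq500 sequencing. Binding signal is the quotient of each hexamer's read frequency for a factor and its frequency for the tag-only sample.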
# ELK1 = biological target: T2, ELK1 (Homo sapiens, UniProt P19419 1-428); details: protein: recombinant; tags: N-terminal GST; dsDNA, one strand shown
# T2 sequence: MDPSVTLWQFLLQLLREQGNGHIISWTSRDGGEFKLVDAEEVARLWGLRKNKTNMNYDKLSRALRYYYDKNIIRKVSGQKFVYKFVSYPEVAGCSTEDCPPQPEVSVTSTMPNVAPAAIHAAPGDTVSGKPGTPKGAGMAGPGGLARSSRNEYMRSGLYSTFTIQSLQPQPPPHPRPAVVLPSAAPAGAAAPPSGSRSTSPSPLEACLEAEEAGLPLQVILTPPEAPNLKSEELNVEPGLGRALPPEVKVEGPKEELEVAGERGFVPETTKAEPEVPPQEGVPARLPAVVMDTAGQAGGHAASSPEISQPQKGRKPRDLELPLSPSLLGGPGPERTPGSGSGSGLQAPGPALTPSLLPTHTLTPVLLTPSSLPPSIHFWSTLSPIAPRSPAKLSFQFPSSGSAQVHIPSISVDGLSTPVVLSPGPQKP
# How it was run: as §1
# GABPA = biological target: T3, GABPA (Homo sapiens, UniProt Q06546 1-454); details: protein: recombinant; tags: N-terminal GST; dsDNA, one strand shown
# T3 sequence: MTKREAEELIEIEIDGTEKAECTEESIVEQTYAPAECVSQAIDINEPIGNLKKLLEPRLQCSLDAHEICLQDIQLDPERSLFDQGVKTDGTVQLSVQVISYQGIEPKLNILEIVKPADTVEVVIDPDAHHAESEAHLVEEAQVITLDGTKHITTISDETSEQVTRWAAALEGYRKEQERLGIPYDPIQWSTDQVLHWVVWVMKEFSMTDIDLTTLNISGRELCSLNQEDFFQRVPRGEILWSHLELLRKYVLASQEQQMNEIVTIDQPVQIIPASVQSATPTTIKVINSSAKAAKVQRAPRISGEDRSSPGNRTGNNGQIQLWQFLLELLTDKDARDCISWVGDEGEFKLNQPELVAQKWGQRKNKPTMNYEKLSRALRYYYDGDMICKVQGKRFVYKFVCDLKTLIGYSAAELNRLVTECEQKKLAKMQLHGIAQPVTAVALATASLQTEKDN
# How it was run: as §1
# ERG = biological target: T4, ERG (Homo sapiens, UniProt P11308 1-479); details: protein: recombinant; tags: N-terminal GST; dsDNA, one strand shown
# T4 sequence: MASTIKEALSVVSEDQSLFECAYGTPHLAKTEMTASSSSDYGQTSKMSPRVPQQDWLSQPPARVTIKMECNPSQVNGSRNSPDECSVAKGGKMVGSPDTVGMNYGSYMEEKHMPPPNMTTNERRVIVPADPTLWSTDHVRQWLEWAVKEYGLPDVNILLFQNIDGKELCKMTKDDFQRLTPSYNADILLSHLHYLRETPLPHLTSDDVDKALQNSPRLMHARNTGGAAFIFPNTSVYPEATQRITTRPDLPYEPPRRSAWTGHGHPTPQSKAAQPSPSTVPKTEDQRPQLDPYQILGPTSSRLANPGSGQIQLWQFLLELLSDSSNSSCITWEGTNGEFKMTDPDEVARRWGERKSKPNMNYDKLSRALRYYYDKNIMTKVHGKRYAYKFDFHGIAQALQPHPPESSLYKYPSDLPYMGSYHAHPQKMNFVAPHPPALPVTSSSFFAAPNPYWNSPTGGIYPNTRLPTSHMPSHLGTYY
# How it was run: as §1
# ELF1 = ELF1 (Homo sapiens, UniProt P32519 1-619); details: protein: recombinant; tags: N-terminal GST; dsDNA, one strand shown
# How it was run: as §1
# EHF = biological target: T5, EHF (Homo sapiens, UniProt Q9NZC4 1-300); details: protein: recombinant; tags: N-terminal GST; dsDNA, one strand shown
# T5 sequence: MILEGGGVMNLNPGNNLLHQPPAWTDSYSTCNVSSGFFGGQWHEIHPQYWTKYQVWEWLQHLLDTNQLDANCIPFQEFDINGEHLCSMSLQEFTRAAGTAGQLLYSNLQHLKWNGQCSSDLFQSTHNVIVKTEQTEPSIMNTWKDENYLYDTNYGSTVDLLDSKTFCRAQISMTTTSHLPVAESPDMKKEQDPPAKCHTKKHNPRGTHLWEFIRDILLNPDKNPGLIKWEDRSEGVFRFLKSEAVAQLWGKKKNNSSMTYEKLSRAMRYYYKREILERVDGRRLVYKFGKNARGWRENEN
# How it was run: as §1
# SPI1 = SPI1 (Homo sapiens, UniProt P17947 1-270); details: protein: recombinant; tags: N-terminal GST; dsDNA, one strand shown
# How it was run: as §1
# SPIB = SPIB (Homo sapiens, UniProt Q01892 1-262); details: protein: recombinant; tags: N-terminal GST; dsDNA, one strand shown
# How it was run: as §1
# ELK3 = biological target: T6, ELK3 (Homo sapiens, UniProt P41970 1-407); details: protein: recombinant; tags: N-terminal GST; dsDNA, one strand shown
# T6 sequence: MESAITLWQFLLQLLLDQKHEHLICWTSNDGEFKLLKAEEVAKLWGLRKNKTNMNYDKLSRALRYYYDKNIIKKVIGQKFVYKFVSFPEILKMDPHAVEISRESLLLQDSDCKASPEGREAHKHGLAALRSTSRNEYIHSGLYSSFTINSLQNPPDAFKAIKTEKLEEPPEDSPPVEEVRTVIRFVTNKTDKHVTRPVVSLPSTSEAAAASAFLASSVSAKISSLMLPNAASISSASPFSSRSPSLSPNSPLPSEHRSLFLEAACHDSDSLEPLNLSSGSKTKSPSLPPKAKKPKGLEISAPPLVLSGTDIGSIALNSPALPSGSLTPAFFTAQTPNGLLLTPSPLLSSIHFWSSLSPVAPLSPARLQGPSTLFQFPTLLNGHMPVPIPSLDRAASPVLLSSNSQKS
# How it was run: as §1
# FEV = biological target: T7, FEV (Homo sapiens, UniProt Q99581 1-238); details: protein: recombinant; tags: N-terminal GST; dsDNA, one strand shown
# T7 sequence: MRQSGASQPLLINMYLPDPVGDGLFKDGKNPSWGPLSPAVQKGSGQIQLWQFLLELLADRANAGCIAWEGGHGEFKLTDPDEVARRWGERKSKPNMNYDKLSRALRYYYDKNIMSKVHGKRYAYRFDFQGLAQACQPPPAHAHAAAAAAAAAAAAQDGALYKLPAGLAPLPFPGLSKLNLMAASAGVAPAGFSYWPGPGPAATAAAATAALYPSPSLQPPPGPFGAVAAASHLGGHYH
# How it was run: as §1
# ETV5 = ETV5 (Homo sapiens, UniProt P41161 1-510); details: protein: recombinant; tags: N-terminal GST; dsDNA, one strand shown
# How it was run: as §1
# HSF1 = HSF1 (Homo sapiens, UniProt Q00613 1-529); details: protein: recombinant; tags: N-terminal GST; chain copies: 3; dsDNA, one strand shown
# How it was run: as §1
# SPIC = biological target: T8, SPIC (Homo sapiens, UniProt Q8N5J4 1-248); details: protein: recombinant; tags: N-terminal GST; dsDNA, one strand shown
# T8 sequence: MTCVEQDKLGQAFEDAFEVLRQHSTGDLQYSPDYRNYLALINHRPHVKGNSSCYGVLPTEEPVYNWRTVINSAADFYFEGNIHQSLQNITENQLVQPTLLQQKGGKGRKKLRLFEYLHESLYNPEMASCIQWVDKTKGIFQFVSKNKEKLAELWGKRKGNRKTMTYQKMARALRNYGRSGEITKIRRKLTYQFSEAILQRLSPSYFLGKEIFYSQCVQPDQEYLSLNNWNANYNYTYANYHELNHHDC
# How it was run: as §1
# ELF4 = ELF4 (Homo sapiens, UniProt Q99607 1-663); details: protein: recombinant; tags: N-terminal GST; dsDNA, one strand shown
# How it was run: as §1
# ELK4 = biological target: T9, ELK4 (Homo sapiens, UniProt P28324-2 1-405); details: protein: recombinant; tags: N-terminal GST; dsDNA, one strand shown
# T9 sequence: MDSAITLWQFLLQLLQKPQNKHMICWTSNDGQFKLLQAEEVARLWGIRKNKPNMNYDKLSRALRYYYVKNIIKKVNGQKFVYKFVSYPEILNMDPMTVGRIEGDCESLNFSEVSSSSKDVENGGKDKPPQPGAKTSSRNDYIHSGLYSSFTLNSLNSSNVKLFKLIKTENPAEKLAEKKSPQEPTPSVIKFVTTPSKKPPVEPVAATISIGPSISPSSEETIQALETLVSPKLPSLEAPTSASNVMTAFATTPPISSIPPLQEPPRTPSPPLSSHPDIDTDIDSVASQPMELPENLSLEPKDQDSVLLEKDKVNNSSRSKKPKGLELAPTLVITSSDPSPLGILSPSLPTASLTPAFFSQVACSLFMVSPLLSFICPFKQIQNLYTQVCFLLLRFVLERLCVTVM
# How it was run: as §1
# ETV2 = biological target: T10, ETV2 (Homo sapiens, UniProt O00321 1-342); details: protein: recombinant; tags: N-terminal GST; dsDNA, one strand shown
# T10 sequence: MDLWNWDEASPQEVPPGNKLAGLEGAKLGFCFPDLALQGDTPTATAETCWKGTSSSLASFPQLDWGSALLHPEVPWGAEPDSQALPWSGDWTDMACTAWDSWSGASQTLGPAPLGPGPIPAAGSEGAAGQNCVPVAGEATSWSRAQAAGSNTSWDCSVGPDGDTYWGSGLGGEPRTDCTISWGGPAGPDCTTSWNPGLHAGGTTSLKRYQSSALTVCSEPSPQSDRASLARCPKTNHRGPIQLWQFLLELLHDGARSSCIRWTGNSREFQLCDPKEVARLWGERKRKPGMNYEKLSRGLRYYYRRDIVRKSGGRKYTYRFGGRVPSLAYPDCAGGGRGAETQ
# How it was run: as §1
# ELF3 = biological target: T11, ELF3 (Homo sapiens, UniProt P78545 1-371); details: protein: recombinant; tags: N-terminal GST; dsDNA, one strand shown
# T11 sequence: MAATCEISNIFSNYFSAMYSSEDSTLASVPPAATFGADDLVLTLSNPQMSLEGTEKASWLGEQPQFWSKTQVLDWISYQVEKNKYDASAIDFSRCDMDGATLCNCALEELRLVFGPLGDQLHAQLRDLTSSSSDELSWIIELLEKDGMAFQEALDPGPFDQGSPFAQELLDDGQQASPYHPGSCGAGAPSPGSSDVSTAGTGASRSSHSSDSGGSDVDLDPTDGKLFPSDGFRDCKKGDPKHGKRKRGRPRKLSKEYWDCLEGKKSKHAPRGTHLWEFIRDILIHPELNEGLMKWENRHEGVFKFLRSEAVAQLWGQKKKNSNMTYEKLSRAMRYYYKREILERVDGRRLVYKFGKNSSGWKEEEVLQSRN
# How it was run: as §1
# CRX = CRX (Homo sapiens, UniProt O43186 1-299); details: protein: recombinant; tags: N-terminal GST; dsDNA, one strand shown
# How it was run: as §1
# ETV1 = ETV1 (Homo sapiens, UniProt P50549 1-477); details: protein: recombinant; tags: N-terminal GST; dsDNA, one strand shown
# How it was run: as §1
# Sequence of ELF4 (Q99607 whole entry): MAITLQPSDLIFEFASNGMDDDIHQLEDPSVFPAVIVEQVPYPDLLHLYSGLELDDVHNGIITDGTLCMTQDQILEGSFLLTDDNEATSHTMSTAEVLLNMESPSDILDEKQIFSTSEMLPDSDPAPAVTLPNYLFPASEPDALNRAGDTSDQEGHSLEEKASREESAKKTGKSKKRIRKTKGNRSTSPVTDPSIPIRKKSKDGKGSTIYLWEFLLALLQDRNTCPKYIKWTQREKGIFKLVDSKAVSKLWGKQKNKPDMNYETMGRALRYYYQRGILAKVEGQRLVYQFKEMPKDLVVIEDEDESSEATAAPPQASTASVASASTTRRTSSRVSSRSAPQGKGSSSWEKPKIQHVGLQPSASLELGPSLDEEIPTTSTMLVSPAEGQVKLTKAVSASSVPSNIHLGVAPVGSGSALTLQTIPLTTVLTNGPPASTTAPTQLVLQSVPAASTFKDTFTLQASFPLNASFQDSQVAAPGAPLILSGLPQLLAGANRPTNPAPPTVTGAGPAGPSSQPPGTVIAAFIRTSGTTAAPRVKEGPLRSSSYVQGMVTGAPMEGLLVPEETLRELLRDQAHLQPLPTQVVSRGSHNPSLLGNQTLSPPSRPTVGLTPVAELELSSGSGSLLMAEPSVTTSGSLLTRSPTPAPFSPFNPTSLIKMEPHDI
# Sequence of HSF1 (Q00613 whole entry): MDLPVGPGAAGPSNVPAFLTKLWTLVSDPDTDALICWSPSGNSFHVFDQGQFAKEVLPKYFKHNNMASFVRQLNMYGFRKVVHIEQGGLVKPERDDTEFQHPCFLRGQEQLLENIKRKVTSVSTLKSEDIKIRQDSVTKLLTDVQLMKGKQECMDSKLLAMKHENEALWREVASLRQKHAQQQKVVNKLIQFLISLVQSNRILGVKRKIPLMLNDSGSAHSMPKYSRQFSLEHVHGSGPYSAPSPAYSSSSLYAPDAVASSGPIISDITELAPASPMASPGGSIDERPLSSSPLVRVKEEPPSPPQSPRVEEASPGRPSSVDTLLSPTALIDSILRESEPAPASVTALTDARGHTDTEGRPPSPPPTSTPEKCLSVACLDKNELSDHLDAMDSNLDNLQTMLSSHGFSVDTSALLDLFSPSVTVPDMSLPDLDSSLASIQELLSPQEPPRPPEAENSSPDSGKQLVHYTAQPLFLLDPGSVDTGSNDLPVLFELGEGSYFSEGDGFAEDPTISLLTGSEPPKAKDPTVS
# Sequence of ETV5 (P41161 whole entry): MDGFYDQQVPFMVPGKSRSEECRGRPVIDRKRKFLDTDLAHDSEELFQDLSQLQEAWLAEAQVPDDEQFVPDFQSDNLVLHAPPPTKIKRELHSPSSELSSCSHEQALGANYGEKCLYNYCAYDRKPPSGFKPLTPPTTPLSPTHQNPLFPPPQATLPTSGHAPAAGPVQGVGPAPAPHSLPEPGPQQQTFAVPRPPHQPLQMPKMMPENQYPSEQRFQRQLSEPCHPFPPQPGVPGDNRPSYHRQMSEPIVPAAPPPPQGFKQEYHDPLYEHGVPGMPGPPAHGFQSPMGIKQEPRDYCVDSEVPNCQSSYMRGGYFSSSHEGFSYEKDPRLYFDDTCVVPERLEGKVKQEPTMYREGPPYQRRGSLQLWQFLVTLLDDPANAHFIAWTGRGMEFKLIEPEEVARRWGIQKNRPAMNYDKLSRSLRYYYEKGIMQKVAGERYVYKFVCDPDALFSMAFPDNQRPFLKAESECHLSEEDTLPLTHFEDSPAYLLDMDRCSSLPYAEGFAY
# Sequence of ELF1 (P32519 whole entry): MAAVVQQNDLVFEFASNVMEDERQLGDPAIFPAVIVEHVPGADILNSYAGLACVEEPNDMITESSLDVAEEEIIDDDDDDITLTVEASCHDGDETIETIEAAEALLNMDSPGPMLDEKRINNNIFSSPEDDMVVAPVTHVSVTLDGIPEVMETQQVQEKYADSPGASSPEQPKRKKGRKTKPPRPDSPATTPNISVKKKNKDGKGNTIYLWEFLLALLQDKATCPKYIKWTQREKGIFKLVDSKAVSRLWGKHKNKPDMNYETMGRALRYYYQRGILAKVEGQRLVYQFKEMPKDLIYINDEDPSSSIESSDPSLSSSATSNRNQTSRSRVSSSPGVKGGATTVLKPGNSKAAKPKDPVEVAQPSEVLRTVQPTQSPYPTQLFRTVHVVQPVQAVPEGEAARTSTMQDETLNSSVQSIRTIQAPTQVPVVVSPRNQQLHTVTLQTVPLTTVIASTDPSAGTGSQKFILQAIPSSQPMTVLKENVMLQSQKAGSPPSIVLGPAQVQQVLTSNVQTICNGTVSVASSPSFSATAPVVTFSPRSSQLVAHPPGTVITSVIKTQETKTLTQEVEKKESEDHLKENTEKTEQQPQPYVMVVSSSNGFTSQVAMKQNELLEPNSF
# Sequence of CRX (O43186 whole entry): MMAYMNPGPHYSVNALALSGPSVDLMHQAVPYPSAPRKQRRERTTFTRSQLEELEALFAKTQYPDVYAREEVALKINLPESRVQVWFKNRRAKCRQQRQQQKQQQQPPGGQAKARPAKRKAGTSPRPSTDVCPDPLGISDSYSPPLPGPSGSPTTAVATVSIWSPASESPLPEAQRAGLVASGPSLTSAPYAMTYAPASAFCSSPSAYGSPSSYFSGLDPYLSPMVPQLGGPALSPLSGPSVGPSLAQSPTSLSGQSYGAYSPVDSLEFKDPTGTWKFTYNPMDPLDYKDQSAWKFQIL
# Sequence of ETV1 (P50549 whole entry): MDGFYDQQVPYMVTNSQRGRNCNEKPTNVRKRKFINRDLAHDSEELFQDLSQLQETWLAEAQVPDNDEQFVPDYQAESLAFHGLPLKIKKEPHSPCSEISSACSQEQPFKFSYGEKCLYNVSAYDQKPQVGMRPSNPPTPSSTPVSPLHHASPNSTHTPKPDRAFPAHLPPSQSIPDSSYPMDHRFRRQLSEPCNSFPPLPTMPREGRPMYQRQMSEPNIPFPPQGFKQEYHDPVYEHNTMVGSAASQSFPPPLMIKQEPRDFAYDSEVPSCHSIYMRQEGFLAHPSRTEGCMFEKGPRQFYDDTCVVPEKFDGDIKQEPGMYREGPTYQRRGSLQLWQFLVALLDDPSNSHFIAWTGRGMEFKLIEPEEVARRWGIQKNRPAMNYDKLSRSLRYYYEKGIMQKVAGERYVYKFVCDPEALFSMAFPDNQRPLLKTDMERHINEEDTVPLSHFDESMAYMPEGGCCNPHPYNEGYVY
# Sequence of SPIB (Q01892 whole entry): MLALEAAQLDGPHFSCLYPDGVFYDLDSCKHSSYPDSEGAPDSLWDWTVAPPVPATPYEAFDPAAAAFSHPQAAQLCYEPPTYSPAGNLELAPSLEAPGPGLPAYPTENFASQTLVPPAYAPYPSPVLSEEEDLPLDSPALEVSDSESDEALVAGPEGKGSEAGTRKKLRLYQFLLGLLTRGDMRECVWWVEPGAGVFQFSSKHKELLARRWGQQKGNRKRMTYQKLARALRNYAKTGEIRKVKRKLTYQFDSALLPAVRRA
sequence,measurement,setting,value
CTCTAA,binding signal,FLI1,"1.3 fold enrichment (6-mer frequency, TF over GST control)"
same,binding signal,ELK1,"1.33 fold enrichment (6-mer frequency, TF over GST control)"
same,binding signal,GABPA,"1.28 fold enrichment (6-mer frequency, TF over GST control)"
same,binding signal,ERG,"1.32 fold enrichment (6-mer frequency, TF over GST control)"
same,binding signal,ELF1,"1.37 fold enrichment (6-mer frequency, TF over GST control)"
same,binding signal,EHF,"1.41 fold enrichment (6-mer frequency, TF over GST control)"
same,binding signal,SPI1,"1.35 fold enrichment (6-mer frequency, TF over GST control)"
same,binding signal,SPIB,"1.25 fold enrichment (6-mer frequency, TF over GST control)"
same,binding signal,ELK3,"1.43 fold enrichment (6-mer frequency, TF over GST control)"
same,binding signal,FEV,"1.29 fold enrichment (6-mer frequency, TF over GST control)"
same,binding signal,ETV5,"1.37 fold enrichment (6-mer frequency, TF over GST control)"
same,binding signal,HSF1,"1.49 fold enrichment (6-mer frequency, TF over GST control)"
same,binding signal,SPIC,"1.6 fold enrichment (6-mer frequency, TF over GST control)"
same,binding signal,ELF4,"1.31 fold enrichment (6-mer frequency, TF over GST control)"
same,binding signal,ELK4,"1.22 fold enrichment (6-mer frequency, TF over GST control)"
same,binding signal,ETV2,"1.37 fold enrichment (6-mer frequency, TF over GST control)"
same,binding signal,ELF3,"1.5 fold enrichment (6-mer frequency, TF over GST control)"
same,binding signal,CRX,"2 fold enrichment (6-mer frequency, TF over GST control)"
same,binding signal,ETV1,"1.32 fold enrichment (6-mer frequency, TF over GST control)"
